Data reported in PubChem BioAssay (EPA / NIEHS).
Inconclusive results are not listed. Activity calls are given as the source filed them. How the source made its calls, unless noted: active means hit-call score of the fitted dose curve at least 0.9, where 1 is the maximum; inconclusive means response in the unintended direction; inactive means score below 0.9.

Columns and labels:
[1] = Tanguay_ZF_120hpf_OTIC_legacy: (Legacy) Oregon State University Tanguay Lab 120 Hour Post-fertilization zebrafish Assay for Otic Vesicle Malformation (AID 2283639)
How it was run: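 Tropical 5D wild-type zebrafish embryos were exposed statically in sealed, foil-covered plates at 28C until 120 hpf, with 0.64% (vol/vol) DMSO final. Otic vesicle malformation was scored present/absent by brightfield microscopy, with DMSO as baseline.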

[2] = Tanguay_ZF_120hpf_PE_legacy: (Legacy) Oregon State University Tanguay Lab 120 Hour Post-fertilization zebrafish Assay for Pericardial Edema (AID 2283640);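 on AC50: potency for increased incidence of pericardial edema versus DMSO baseline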
How it was run: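 Read-out is the presence or absence of pericardial edema at 120 hpf under brightfield, with gain of signal fitted against DMSO controls. Larvae (5D wild-type) were statically exposed at 28C with 0.64% final DMSO.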

[3] = Tanguay_ZF_120hpf_BRAI_legacy: (Legacy) Oregon State University Tanguay Lab 120 Hour Post-fertilization zebrafish Assay for Brain Malformation (AID 2283641)
How it was run: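 Brain malformation in Tropical 5D zebrafish was recorded as a binary endpoint after static compound exposure from early development to 120 hpf at 28C. Activity was analysed against DMSO as negative control.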

[4] = Tanguay_ZF_120hpf_SOMI_legacy: (Legacy) Oregon State University Tanguay Lab 120 Hour Post-fertilization zebrafish Assay for Somite Malformation (AID 2283647)
How it was run: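 5D WT zebrafish; chorion removed 4 hpf; 1 embryo/well from 6 hpf; static exposure to 120 hpf, 28C, 0.64% DMSO final. Endpoint: somite malformation, binary, brightfield. Mortality excluded.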

[5] = Tanguay_ZF_120hpf_PFIN_legacy: (Legacy) Oregon State University Tanguay Lab 120 Hour Post-fertilization zebrafish Assay for Pectoral Fin Malformation (AID 2283648);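 further: each larva judged yes or no for fin defect by brightfield with dead larvae skipped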
How it was run: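 5D WT zebrafish; pronase dechorionation 4 hpf; 1 embryo/well at 6 hpf; static exposure to 120 hpf, 28C, sealed, foil-covered; final DMSO 0.64% v/v; 5 uM trimethyltin chloride positive control; fin defect scored yes/no.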

[6] = Tanguay_ZF_120hpf_CFIN_legacy: (Legacy) Oregon State University Tanguay Lab 120 Hour Post-fertilization zebrafish Assay for Caudal Fin Malformation (AID 2283649)
How it was run: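 Embryos were collected from Tropical 5D wild-type adults and dechorionated at 4 hpf. At 6 hpf each was exposed, one per well, at 0.64% DMSO and 28C. At 120 hpf fin morphology was scored; dead embryos were excluded.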

[7] = Tanguay_ZF_120hpf_PIG_legacy: (Legacy) Oregon State University Tanguay Lab 120 Hour Post-fertilization zebrafish Assay for Pigmentation Malformation (AID 2283650)
How it was run: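 Pronase dechorionation at 4 hpf; embryos plated at 6 hpf, one per well; static exposure, sealed and foil-covered, 28C, to 120 hpf; pigmentation read by brightfield, binary; DMSO 0.64% baseline, 5uM trimethyltin chloride positive control.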

[8] = read-out: kallikrein-3 (KLK3), KLK3 (gene 354); assay: LTEA_HepaRG_KLK3: Life Technologies and Expression Analysis (LTEA) Assay for kallikrein-3 (KLK3) using HepaRG (AID 2283652; active means hit-call score of the fitted dose curve at least 0.9, where 1 is the maximum; inactive means score below 0.9); settings: mRNA level, 48 h; actives raise or lower the signal
How it was run: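 Differentiated human HepaRG cells in serum-free induction medium exposed 48 h in duplicate, eight-point half-log series from 100 uM in 0.5% DMSO. KLK3 mRNA by qRT-PCR, normalised to ACTB, GAPDH, POLR2A; bidirectional fit versus DMSO.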

[9] = read-out: solute carrier (SLC22A6), SLC22A6 (gene 9356); assay: LTEA_HepaRG_SLC22A6: Life Technologies and Expression Analysis (LTEA) Assay for solute carrier (SLC22A6) using HepaRG (AID 2283653; active means hit-call score of the fitted dose curve at least 0.9, where 1 is the maximum; inactive means score below 0.9); settings: mRNA level, 48 h; actives raise or lower the signal
How it was run: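 This endpoint tracks SLC22A6 mRNA induction or suppression in human HepaRG cultures after 48 h dosing, concentrations reaching 100 uM. Values derive from bidirectional fitting against DMSO controls.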

[10] = Tanguay_ZF_120hpf_SWIM_legacy: (Legacy) Oregon State University Tanguay Lab 120 Hour Post-fertilization zebrafish Assay for Swim Bladder Malformation (AID 2283654);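 further: swim bladder malformation in each larva scored yes or no under brightfield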
How it was run: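 Embryos lacking chorions were exposed individually and statically to test chemical from 6 to 120 hpf at 28C, with 0.64% DMSO as vehicle. At 120 hpf, swim bladder malformation was recorded as present or absent by brightfield microscopy.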

[11] = Tanguay_ZF_120hpf_TRUN_legacy: (Legacy) Oregon State University Tanguay Lab 120 Hour Post-fertilization zebrafish Assay for Truncated Body (AID 2283655)
How it was run: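 5D wild-type larvae; pronase dechorionation; static exposure 6→120 hpf, 28C; DMSO 0.64% final; 5uM trimethyltin chloride positive control. Readout: presence/absence of truncated body, analyzed relative to DMSO.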

[12] = Tanguay_ZF_120hpf_NC_legacy: (Legacy) Oregon State University Tanguay Lab 120 Hour Post-fertilization zebrafish Assay for Notochord and Tail Malformation (AID 2283656)
How it was run: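 Dechorionated 5D zebrafish, 1/well from 6 hpf; static exposure to 120 hpf, 28C, sealed, dark; final DMSO 0.64% v/v. NC scored binary (present/absent); dead embryos not scored. Fit vs DMSO baseline, gain direction.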

[13] = read-out: solute carrier (SLC10A1), SLC10A1 (gene 6554); assay: LTEA_HepaRG_SLC10A1: Life Technologies and Expression Analysis (LTEA) Assay for solute carrier (SLC10A1) using HepaRG (AID 2283657; active means hit-call score of the fitted dose curve at least 0.9, where 1 is the maximum; inactive means score below 0.9); settings: mRNA level, 48 h; actives raise or lower the signal
How it was run: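 Transcript levels were measured by qRT-PCR after human HepaRG cells received test chemical for 48 hours, up to 100 uM in half-log dilutions. Values come from bidirectional concentration-response fitting relative to 0.5% DMSO vehicle.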

[14] = read-out: matrix metalloproteinase-1 (MMP1), MMP1 (gene 4312); assay: LTEA_HepaRG_MMP1: Life Technologies and Expression Analysis (LTEA) Assay for matrix metalloproteinase-1 (MMP1) using HepaRG (AID 2283658; active means hit-call score of the fitted dose curve at least 0.9, where 1 is the maximum; inactive means score below 0.9); settings: mRNA level, 48 h; actives raise or lower the signal
How it was run: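 Bidirectional concentration-response fitting relative to 0.5% DMSO gives the endpoint, derived from MMP1 mRNA levels (qRT-PCR) in human HepaRG cells treated 48 h with chemicals up to 100 uM.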

[15] = read-out: Broad substrate specificity ATP-binding cassette transporter ABCG2 (Homo sapiens) (UniProt Q9UNQ0); assay: CLD_ABCG2_6hr: CellzDirect (CLD) Gene Expression Assay for ABC Transporter (ABCG2) at 6 hours (AID 2283660)
How it was run: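 Primary human hepatocytes dosed daily with chemicals at multiple concentrations (0.2% DMSO vehicle), harvested 6 h after dosing. ABCG2 mRNA induction read by quantitative nuclease protection assay (qNPA) chemiluminescence; gain of signal fitted against DMSO baseline.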

[16] = read-out: xenobiotic metabolism (CYP1A1), CYP1A1 (gene 1543); assay: CLD_CYP1A1_6hr: CellzDirect (CLD) Gene Expression Assay for xenobiotic metabolism (CYP1A1) at 6 hours (AID 2283661);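 on AC50: potency for transcript induction above DMSO vehicle baseline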
How it was run: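 Primary human hepatocytes from two donors, compound versus 0.2% DMSO vehicle. CYP1A1 mRNA measured 6 h after dosing by quantitative nuclease protection assay with chemiluminescent read-out; induction fitted relative to DMSO, cytotoxicity flagged by microscopy.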

[17] = read-out: xenobiotic metabolism (CYP1A2), CYP1A2 (gene 1544); assay: CLD_CYP1A2_6hr: CellzDirect (CLD) Gene Expression Assay for xenobiotic metabolism (CYP1A2) at 6 hours (AID 2283663);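 on AC50: potency is for induction meaning a rise in mRNA above DMSO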
How it was run: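 Primary human hepatocytes from two donor preparations, dosed daily with multiple concentrations in 0.2% DMSO and harvested at 6 h. CYP1A2 mRNA induction measured by chemiluminescent qNPA, gain of signal fitted against DMSO; cytotoxicity flagged morphologically.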

[18] = CCTE_Simmons_CellTiterGLO_HEK293T: Viability Assessment in CCTE's Assays for Thyroperoxidase (TPO) Inhibition, Simmons Lab (AID 2283665);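 on AC50: cells exposed to compound for 24 h before readout; actives reduce ATP signal below DMSO vehicle meaning cytotoxicity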
How it was run: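 HEK293T cells in DMEM with 1% FBS were dosed with 8 concentrations (5 nM–87.5 uM final, 0.5% DMSO) for 24 hr at 37C; ATP content was read by CellTiter-Glo luminescence, loss-of-signal versus DMSO, three biological replicates.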

[19] = Tanguay_ZF_120hpf_CIRC_legacy: (Legacy) Oregon State University Tanguay Lab 120 Hour Post-fertilization zebrafish Assay for Circulatory Malformation (AID 2283651)
How it was run: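 Tropical 5D wild-type embryos, dechorionated with pronase at 4 hpf, were placed singly in wells at 6 hpf and exposed statically at 28C to 120 hpf (0.64% DMSO final). Circulatory malformation was scored present/absent by brightfield microscopy.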

[20] = read-out: ABC Transporter (ABCB1), ABCB1 (gene 5243); assay: CLD_ABCB1_6hr: CellzDirect (CLD) Gene Expression Assay for ABC Transporter (ABCB1) at 6 hours (AID 2283659);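 further: hits raise ABCB1 transcript above the DMSO vehicle baseline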
How it was run: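 Primary human hepatocytes (two donor preparations) dosed daily for two days with chemicals at multiple concentrations, 0.2% DMSO vehicle; harvested 6 h post-dose. ABCB1 mRNA induction quantified by qNPA chemiluminescence; gain-of-signal fitted versus DMSO.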

Measured: AC50

Broad substrate specificity ATP-binding cassette transporter ABCG2 (Homo sapiens), sequence (Q9UNQ0 whole entry, looked up): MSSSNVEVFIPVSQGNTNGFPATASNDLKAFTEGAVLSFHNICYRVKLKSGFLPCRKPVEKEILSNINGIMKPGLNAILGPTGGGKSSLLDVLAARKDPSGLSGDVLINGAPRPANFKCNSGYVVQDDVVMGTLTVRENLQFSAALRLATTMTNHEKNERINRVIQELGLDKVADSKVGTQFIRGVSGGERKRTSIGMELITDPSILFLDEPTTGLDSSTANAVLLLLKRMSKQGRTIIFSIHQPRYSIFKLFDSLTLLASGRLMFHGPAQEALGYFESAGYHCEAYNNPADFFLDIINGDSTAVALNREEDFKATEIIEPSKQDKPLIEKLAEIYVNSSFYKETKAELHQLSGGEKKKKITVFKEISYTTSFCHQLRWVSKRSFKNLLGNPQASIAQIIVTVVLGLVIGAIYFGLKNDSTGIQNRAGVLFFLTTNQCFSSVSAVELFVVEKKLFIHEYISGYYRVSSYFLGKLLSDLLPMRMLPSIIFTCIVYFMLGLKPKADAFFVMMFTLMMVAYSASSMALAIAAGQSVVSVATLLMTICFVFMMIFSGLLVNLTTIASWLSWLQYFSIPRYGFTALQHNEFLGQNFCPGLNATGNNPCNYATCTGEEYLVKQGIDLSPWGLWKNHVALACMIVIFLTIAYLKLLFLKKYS

CC(COc1ccc(Oc2ccccc2)cc1)Oc1ccccn1 (stereo not drawn)
active: [13] 27.9 µM
inactive: [1] | [2] | [3] | [4] | [5] | [6] | [7] | [8] | [9] | [10] | [11] | [12] | [14] | [15] | [16] | [17]

CCCSP(=O)(OCC)Oc1ccc(Br)cc1Cl (stereo not drawn)
active: [16] 10.2 µM | [18] 41.5 µM
inactive: [1] | [2] | [3] | [4] | [5] | [6] | [7] | [10] | [11] | [15] | [17]

CSc1nc(NC(C)C)nc(NC(C)C)n1
inactive: [1] | [2] | [3] | [4] | [5] | [6] | [7] | [19] | [9] | [10] | [12] | [14] | [15] | [17]
active: [13] 61.6 µM | [16] 3.97 µM

COc1ccc(C(=CC(=O)N2CCOCC2)c2ccc(Cl)cc2)cc1OC
active: [1] 42.6 µM | [2] 34.2 µM | [3] 40.9 µM | [5] 45.5 µM | [6] 37.3 µM | [10] 63.3 µM | [11] 51.4 µM
inactive: [4] | [7] | [19] | [15]

CN(C)NC(=O)CCC(=O)O
inactive: [1] | [2] | [3] | [4] | [5] | [6] | [7] | [10] | [11] | [12] | [20] | [15] | [17]

Nc1c(Cl)cc([N+](=O)[O-])cc1Cl
active: [1] 36.4 µM | [2] 43.1 µM | [3] 46.3 µM | [5] 42.1 µM | [6] 39.1 µM | [7] 10.8 µM | [11] 34.7 µM | [16] 34.5 µM
inactive: [4] | [19] | [10] | [12] | [15] | [17]

CC(C)[C@H](C(=O)O[C@H](C#N)c1cccc(Oc2ccccc2)c1)c1ccc(Cl)cc1
active: [2] 5.21 µM | [3] 4.07 µM | [4] 1.15 µM | [5] 1.17 µM | [10] 4.25 µM
inactive: [1] | [6] | [7] | [19] | [11] | [12] | [15] | [16] | [17]

Cc1ccn2nc(S(=O)(=O)Nc3c(F)cccc3F)nc2n1
inactive: [1] | [2] | [3] | [4] | [5] | [6] | [7] | [19] | [10] | [11] | [12] | [15] | [16] | [17]

CNC(=O)Oc1cccc2c1OC(C)(C)O2
active: [16] 2.94 µM | [17] 3.97 µM
inactive: [1] | [2] | [3] | [4] | [5] | [6] | [7] | [8] | [9] | [10] | [11] | [12] | [13] | [14]

CCCOCC(=Nc1ccc(Cl)cc1C(F)(F)F)n1ccnc1
active: [16] 1.9 µM | [17] 1.89 µM | [18] 21.3 µM
inactive: [1] | [2] | [3] | [4] | [5] | [6] | [7] | [10] | [11] | [12] | [15]

O=c1ccc(=O)[nH][nH]1
active: [12] 41.6 µM
inactive: [1] | [2] | [3] | [4] | [5] | [6] | [7] | [10] | [11] | [20] | [15] | [17] | [18]

CCOP(=S)(OCC)OC(Cl)C(Cl)(Cl)Cl (stereo not drawn)
active: [18] 64.7 µM
inactive: [1] | [2] | [3] | [4] | [5] | [6] | [7] | [11] | [12] | [16] | [17]

C[N+]1(C)CCCCC1
inactive: [1] | [2] | [3] | [4] | [5] | [6] | [7] | [19] | [10] | [11] | [12] | [15] | [16] | [17]

CCCCOC(=O)c1ccccc1C(=O)O
inactive: [1] | [2] | [3] | [4] | [5] | [6] | [7] | [19] | [10] | [11] | [20] | [15] | [16]

FC(F)C(F)(F)OCC(Cn1cncn1)c1ccc(Cl)cc1Cl (stereo not drawn)
active: [1] 47 µM | [2] 26.1 µM | [3] 13.7 µM | [4] 48.5 µM | [5] 46.6 µM | [6] 49.2 µM | [7] 49.6 µM | [19] 17.2 µM | [10] 18.2 µM | [11] 49.6 µM | [16] 2.47 µM | [17] 2.45 µM
inactive: [12]

CCOC(=O)CC(SP(=O)(OC)OC)C(=O)OCC (stereo not drawn)
active: [13] 10.1 µM
inactive: [1] | [2] | [3] | [4] | [5] | [6] | [7] | [19] | [9] | [10] | [11] | [12] | [14] | [16] | [17] | [18]

C[Si](Cn1cncn1)(c1ccc(F)cc1)c1ccc(F)cc1
inactive: [7] | [19] | [10] | [15] | [17]
active: [1] 12.7 µM | [2] 9.78 µM | [3] 47 µM | [4] 47.7 µM | [5] 20.9 µM | [6] 36 µM | [11] 11 µM | [16] 20 µM
